Experimental data as given in ChEMBL document CHEMBL3988442, “University of Dundee, Small-Polar-MMV Screening Library” (2021).
For some assays here: Measured potencies and affinities stand elsewhere.

Experiments:
Design in all cases: scale not given: direction of the effect not stated beside the values
[1] = target: Protein translocase subunit SecA (Escherichia coli (strain K12)) (UniProt P10408); test: Assay to Identify E. coli SecA ATPase Inhibitors; assay type: functional; conditions: 30 µM
[2] = target: T1, Ubiquitin-activating enzyme e1, putative (Leishmania donovani (strain BPK282A1)) (UniProt E9BSI1); test: Leishmania donovani Ubiquitin Activating Enzyme (LdE1); assay type: functional; conditions: 30 µM
T1 sequence (whole entry): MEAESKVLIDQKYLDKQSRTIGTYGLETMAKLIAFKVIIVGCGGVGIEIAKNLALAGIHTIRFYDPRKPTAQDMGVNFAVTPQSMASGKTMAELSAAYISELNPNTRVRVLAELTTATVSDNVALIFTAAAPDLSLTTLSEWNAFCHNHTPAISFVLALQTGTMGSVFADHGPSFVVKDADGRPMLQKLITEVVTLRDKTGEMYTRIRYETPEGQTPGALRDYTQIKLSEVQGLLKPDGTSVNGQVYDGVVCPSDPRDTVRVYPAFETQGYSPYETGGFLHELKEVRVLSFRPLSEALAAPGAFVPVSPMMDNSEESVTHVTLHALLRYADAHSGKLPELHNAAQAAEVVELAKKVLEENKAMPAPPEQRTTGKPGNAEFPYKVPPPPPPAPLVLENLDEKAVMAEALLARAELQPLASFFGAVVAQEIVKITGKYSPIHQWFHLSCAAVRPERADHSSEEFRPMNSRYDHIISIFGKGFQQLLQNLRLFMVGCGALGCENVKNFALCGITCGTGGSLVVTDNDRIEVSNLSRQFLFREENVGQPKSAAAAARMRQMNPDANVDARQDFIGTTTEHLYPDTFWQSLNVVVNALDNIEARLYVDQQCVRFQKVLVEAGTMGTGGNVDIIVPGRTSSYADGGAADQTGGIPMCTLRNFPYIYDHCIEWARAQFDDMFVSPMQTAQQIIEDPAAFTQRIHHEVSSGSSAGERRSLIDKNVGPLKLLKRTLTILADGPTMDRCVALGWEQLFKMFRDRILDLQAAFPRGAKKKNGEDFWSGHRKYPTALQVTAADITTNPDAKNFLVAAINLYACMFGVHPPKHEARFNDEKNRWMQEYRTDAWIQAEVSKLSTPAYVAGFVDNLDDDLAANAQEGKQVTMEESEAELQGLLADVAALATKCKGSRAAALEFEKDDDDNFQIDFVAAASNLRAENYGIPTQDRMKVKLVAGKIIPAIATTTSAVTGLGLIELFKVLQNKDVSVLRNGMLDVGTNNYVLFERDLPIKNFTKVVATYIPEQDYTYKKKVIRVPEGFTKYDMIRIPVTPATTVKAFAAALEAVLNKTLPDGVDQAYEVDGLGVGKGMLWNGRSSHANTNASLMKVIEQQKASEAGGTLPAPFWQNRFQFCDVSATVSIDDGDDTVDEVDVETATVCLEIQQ

[3] = target: Sialic acid-binding Ig-like lectin 9 (Homo sapiens) (UniProt Q9Y336); test: Hs-Siglec9 ALPHAscreen SOP 20170721; conditions: 10 µM
Sialic acid-binding Ig-like lectin 9 (Homo sapiens), sequence (Q9Y336 whole entry): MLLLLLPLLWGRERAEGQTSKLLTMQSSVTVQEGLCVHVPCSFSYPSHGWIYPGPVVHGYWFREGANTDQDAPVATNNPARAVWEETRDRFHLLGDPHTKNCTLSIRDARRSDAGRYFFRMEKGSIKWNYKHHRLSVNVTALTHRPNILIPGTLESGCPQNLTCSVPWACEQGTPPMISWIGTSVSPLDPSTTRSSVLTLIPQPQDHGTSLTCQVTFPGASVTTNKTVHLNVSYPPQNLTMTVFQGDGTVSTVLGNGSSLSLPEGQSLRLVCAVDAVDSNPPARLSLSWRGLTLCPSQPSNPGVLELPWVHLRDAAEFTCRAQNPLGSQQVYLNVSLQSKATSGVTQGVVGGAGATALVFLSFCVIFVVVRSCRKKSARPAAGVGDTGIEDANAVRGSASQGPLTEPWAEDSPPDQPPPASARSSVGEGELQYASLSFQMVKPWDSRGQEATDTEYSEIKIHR

[4] = test system: Trypanosoma cruzi; test: Trypanosoma cruzi phosphomannomutase and mannose-1-phosphate guanylyltransferase assay; assay type: functional; conditions: 10 µM
[5] = target: T2, Arginase-2, mitochondrial (Homo sapiens) (UniProt P78540); test: in vitro enzyme assay to detect the production of urea directly proportional to the activity of Arginase II; assay type: functional; conditions: 33.3 µM; note: in the data most compounds retested in dose-response had high values
T2 sequence (whole entry): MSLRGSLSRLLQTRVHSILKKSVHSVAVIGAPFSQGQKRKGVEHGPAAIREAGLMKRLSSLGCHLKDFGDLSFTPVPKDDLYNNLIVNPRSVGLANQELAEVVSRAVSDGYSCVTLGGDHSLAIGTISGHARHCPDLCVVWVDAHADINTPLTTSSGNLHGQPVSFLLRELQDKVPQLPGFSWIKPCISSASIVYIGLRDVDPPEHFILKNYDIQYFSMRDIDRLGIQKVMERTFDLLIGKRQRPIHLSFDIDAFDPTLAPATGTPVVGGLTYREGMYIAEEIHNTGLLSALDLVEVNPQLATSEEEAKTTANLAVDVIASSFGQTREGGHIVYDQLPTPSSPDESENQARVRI

[6] = target: T3, Proteasome subunit beta (Trypanosoma cruzi) (UniProt O96673); test: Trypanosoma cruzi proteasome chymotrypsin-like activity (TcProtChymo) assay.; note: in the data most compounds retested in dose-response had high values; assay type: functional; conditions: 9.37 µM
T3 sequence (whole entry): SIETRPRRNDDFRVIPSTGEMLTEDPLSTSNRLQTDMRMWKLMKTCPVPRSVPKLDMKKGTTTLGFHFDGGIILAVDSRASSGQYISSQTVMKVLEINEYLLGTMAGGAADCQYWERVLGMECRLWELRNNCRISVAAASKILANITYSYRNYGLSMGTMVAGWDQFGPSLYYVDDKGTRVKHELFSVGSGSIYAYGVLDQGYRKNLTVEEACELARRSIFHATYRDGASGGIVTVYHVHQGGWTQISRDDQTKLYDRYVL

[7] = species on record: Homo sapiens; test: To identify inhibition of the IFN signalling (Jak-Stat) pathway via expression of an eGFP reporter gene under the control of an IFN-stimulated response element (ISRE) containing MxA promoter.; assay type: functional; conditions: 30 µM
[8] = target: T4, Tyrosyl-tRNA synthetase, putative (Trypanosoma cruzi (strain CL Brener)) (UniProt Q4DSP6); test: Trypanosoma cruzi tyrosyl tRNA synthetase (TcYRS) _High Tyrosine SOP; assay type: functional; conditions: 30 µM; note: in the data most compounds retested in dose-response had high values
T4 sequence (whole entry): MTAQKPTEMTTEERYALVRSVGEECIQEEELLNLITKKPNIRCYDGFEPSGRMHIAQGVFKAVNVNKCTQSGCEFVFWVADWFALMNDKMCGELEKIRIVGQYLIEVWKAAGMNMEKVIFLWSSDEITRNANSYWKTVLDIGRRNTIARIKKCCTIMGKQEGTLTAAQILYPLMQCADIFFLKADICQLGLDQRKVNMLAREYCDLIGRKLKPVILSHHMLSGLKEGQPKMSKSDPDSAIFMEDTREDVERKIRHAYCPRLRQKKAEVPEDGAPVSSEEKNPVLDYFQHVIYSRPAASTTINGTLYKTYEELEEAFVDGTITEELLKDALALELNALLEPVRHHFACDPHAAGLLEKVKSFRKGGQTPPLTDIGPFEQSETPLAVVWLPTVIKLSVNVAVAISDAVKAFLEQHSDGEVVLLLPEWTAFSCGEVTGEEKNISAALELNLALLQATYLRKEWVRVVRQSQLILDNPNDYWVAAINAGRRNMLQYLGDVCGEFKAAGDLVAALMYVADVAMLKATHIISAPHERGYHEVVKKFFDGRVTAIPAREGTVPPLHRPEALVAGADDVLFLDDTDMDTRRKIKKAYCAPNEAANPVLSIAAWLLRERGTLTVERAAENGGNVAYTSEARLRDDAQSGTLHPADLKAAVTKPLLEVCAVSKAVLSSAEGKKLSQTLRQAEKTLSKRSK

[9] = target: T4, Tyrosyl-tRNA synthetase, putative (Trypanosoma cruzi (strain CL Brener)); test: Trypanosoma cruzi tyrosyl tRNA synthetase (TcYRS) SOP; assay type: functional; conditions: 30 µM
[10] = target: Chromo domain-containing protein 1 (Saccharomyces cerevisiae (strain ATCC 204508 / S288c) (Baker's yeast)) (UniProt P32657); test: ScCHD-1 Enzyme Inhibition Assay; assay type: functional; conditions: 30 µM; note: in the data most compounds retested in dose-response had high values
Chromo domain-containing protein 1 (Saccharomyces cerevisiae (strain ATCC 204508 / S288c) (Baker's yeast)), sequence (P32657 whole entry, the tested form may be a part): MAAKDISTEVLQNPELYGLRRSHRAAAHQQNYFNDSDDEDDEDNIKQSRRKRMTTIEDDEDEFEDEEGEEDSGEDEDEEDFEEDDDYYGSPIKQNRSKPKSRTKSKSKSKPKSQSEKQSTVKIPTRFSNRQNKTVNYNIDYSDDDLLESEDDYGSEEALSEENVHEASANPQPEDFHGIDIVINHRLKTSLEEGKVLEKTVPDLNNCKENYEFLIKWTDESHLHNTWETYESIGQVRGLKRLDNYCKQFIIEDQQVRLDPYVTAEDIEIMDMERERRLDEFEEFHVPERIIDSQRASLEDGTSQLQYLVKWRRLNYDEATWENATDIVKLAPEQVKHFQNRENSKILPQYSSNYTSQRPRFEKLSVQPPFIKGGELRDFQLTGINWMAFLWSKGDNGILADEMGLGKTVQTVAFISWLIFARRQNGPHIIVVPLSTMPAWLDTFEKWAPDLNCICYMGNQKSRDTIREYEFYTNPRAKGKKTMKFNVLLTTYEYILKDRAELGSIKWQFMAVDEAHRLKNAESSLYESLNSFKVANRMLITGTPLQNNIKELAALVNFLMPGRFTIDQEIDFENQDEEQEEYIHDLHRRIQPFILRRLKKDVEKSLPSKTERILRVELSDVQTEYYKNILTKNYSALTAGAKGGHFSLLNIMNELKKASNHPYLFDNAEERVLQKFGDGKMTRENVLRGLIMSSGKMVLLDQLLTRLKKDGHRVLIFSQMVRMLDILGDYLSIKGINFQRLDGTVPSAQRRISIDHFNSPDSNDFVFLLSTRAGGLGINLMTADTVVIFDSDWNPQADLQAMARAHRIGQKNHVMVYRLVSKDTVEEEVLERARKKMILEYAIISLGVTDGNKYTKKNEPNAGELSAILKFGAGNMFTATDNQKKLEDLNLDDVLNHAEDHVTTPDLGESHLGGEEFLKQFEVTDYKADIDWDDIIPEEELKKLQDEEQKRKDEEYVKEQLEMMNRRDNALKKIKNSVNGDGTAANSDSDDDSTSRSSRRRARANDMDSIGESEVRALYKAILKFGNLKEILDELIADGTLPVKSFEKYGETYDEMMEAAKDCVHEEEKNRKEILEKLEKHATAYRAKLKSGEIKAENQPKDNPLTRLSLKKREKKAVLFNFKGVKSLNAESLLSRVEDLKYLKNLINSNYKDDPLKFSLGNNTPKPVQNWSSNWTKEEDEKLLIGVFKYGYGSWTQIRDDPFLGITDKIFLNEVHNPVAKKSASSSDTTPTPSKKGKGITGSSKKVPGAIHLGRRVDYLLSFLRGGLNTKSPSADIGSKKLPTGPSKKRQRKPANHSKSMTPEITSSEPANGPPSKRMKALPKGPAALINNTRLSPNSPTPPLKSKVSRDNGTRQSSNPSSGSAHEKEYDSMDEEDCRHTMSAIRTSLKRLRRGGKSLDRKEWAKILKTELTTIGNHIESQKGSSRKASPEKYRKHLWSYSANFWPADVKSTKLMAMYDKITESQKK

Protein translocase subunit SecA (Escherichia coli (strain K12)), sequence (P10408 whole entry): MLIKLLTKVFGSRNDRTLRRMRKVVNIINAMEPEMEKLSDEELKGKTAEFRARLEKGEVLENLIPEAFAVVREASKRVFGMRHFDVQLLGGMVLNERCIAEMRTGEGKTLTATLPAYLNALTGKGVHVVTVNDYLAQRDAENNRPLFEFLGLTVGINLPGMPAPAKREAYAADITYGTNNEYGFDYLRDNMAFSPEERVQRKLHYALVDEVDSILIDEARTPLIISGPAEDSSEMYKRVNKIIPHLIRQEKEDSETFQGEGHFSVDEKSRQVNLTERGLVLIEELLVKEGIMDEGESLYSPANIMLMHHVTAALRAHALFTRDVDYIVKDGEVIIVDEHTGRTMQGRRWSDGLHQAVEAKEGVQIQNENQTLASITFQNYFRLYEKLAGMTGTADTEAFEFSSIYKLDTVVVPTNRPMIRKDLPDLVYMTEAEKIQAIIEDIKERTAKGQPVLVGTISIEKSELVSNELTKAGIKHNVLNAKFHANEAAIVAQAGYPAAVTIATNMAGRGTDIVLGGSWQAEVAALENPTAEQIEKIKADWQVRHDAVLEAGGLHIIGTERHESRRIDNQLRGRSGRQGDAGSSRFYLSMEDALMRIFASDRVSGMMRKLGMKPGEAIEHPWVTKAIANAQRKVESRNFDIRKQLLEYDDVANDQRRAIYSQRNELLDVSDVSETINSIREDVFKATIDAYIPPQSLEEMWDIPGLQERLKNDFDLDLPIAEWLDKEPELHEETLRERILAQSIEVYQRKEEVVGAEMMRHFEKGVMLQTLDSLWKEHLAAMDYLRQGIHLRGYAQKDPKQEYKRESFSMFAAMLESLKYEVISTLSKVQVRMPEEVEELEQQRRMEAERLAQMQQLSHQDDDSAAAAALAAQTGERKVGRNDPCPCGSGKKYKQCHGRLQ

Compound | Percent Effect [1] [%] | Percent Effect [2] [%] | Percent Effect [3] [%] | Percent Effect [4] [%] | Percent Effect [5] [%] | Percent Effect [6] [%] | Percent Effect [7] [%] | Percent Effect [8] [%] | Percent Effect [9] [%] | Percent Effect [10] [%]
O=C(O)c1csc(S(=O)(=O)Nc2cccc(OC(F)F)c2)c1 | -5.06 | -7.69 | -2.43 | -1.03 | 5.74 | 8.11 | 2.87 | -5.26 | 1.21 | -6.19
NC[C@H]1CC[C@H](C(NC(=O)c2ccccc2)c2ccccn2)CC1 (stereo not given in full) | -0.915 | 12 | -7.17 | 4.54 | -2.21 | 13.3 | -1.97 | 10.6 | 25 | -27.6
CC(C)(C)n1ncc2c1NC(=O)CC2c1ccsc1 (stereo not given) | -1.95 | 2.7 | -2.29 | -7.47 | 5.94 | 13.2 | 15.1 | 4.79 | 9.76 | -1.82
Cn1cc(-c2nc(CNCCn3cccn3)cs2)cn1 | 3.44 | 10.3 | -15.7 | -6.67 | -0.41 | 16 | 32.9 | 8.13 | 13.2 | 27.9
CC(=O)N1CCCC1c1csc(Nc2cnccn2)n1 (stereo not given) | 0.761 | 9.33 | -8.01 | -5.33 | 2.21 | 11.8 | 20 | 3.17 | 10 | -25.7
COCCN1CCN(Cc2ccc(F)c(C)c2)[C@H]2CS(=O)(=O)C[C@H]21 | -6.45 | 10.8 | 28.9 | 12.3 | 10.8 | 5.48 | -1.07 | 7.98 | 17.1 | -4.27
CNC(=O)c1cc(S(=O)(=O)C(C)C)cs1 | 0.159 | 19.5 | 28.2 | 3.75 | 3.2 | 13.7 | -6.32 | 6.76 | 20 | -10.6
N#Cc1cccc(S(=O)(=O)NC(=O)COc2ccc3c(c2)CCC3)c1 | -4.11 | 12.8 | -9.11 | 6.48 | -0.82 | 17 | 0.752 | 0.478 | 20.5 | -4.5
CC(C)N(Cc1cccc(F)c1)Cc1nc2c(cnn2C)c(=O)[nH]1 | -1.46 | 7.69 | 6.74 | 0.469 | 3.28 | 1.79 | 5.6 | 3.35 | 13.2 | -4.1
CN(C)CC1CN(Cc2nnc(-c3ccccc3Cl)o2)CCO1 (stereo not given) | -1.11 | 13.3 | -7.04 | -2.81 | 1.77 | 15.7 | 9.96 | -3.68 | 0 | -11.7
Cc1ccc(F)cc1S(=O)(=O)NCc1cccnc1N(C)C | 2.25 | 20.8 | -2.76 | -0.373 | -5.53 | 14.7 | 26.1 | 7.84 | 21.2 | -8.95
